An excerpt weighted towards active compounds, which were near 1.2% of everything screened.
RGS4-Gao reg: modulators of RGS4 binding to Galphao, primary screen, biochemical, multiplexed bead flow cytometry; actives lie on both sides; binding response (% of control), % at 10 µM; actives 0.33% (n = 220,000); AID 1415, 2008; in the data active = binding response below about 49% or above about 150%; inactive = in between;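 also: fluorescent Galphao activated with aluminum fluoride binding bead-coupled RGS4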
Target sequence (P09471 whole entry, looked up): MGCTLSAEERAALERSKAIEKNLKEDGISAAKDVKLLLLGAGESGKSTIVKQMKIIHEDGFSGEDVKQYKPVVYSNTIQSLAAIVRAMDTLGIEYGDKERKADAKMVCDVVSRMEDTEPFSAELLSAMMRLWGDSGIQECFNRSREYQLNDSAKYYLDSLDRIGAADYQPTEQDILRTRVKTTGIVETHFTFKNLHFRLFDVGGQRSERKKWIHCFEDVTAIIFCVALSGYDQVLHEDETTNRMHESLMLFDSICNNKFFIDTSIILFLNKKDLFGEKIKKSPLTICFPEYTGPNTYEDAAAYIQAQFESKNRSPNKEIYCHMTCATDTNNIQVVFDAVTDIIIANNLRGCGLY
Avidin bead fluor: green autofluorescence of compounds with avidin beads – biophysical, 488/530 nm, flow cytometry, artefact control, profiling panel. actives 0.38% (n = 220,000). fluorescence (KMESF) at 10 µM. AID 1775, 2009. compound fluorescence 488/530 nm; hits give high values; in the data active = fluorescence above about 47
RGS16-Gao HTS: modulators of RGS16 binding to Galphao, primary screen, biochemical, human proteins, multiplexed bead flow cytometry. Regulator of G-protein signaling 16 (Homo sapiens) + Guanine nucleotide-binding protein …. AID 1441, 2008. bead-based flow cytometry RGS16-Galphao binding, fluorescence; actives lie on both sides. binding response (% of control), % at 10 µM. actives 0.38% (n = 220,000); call rule not given here;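 also: Galphao activated by GDP with aluminum fluoride before binding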
Target sequence (O15492 whole entry, looked up): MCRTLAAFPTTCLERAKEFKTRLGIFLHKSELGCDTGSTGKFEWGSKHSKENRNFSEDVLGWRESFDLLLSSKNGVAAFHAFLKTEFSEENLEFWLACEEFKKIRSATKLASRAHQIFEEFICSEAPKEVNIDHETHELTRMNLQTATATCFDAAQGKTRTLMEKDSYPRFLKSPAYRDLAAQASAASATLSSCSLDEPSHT
Target sequence (P09471 whole entry, looked up): as the sequence (P09471 whole entry, looked up) above
GSH bead fluor: compound fluorescence on glutathione beads, profiling panel, artefact control, biophysical, 488/530 nm, flow cytometry. GSH beads flow cytometry, compound fluorescence 488/530 nm; hits give high values. fluorescence (KMESF) at 10 µM. actives 0.25% (n = 190,000). AID 1776, 2009; in the data active = fluorescence above about 89;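 also: glutathione beads carrying GST-tagged Bcl family fusion proteins plus one bare bead set; values are compound well signal with DMSO vehicle wells as background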
RGS8-Gao: RGS8-Galphao binding modulators, primary screen, biochemical, multiplexed bead flow cytometry; actives 0.34% (n = 220,000); actives lie on both sides; Guanine nucleotide-binding protein G(o) subunit alpha (Homo sapiens), P09471; response (percent of control binding), % at 10 µM; in the data active = response below about 60% or above about 140%; inactive = in between;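 also: Galphao activated as the GDP aluminium fluoride complex binding bead-coupled RGS8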
RGS7-Gao reg: RGS7-Galphao binding modulators, primary screen, biochemical, multiplexed bead flow cytometry; Guanine nucleotide-binding protein G(o) subunit alpha (Homo sapiens), P09471; actives lie on both sides; binding response (% of control), % at 10 µM; actives 0.35% (n = 220,000); AID 1439, 2008; in the data active = binding response below about 49% or above about 150%; inconclusive = no clear call, values can overlap the other calls; inactive = in between;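 also: fluorescent Galphao held in activated GDP-AlF4 state binding bead-coupled RGS7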
Active calls of the source: *.

Screening O=C(CSCc1ccccc1)Nc1cccc(C(=O)Nc2ccc(C(=O)O)cc2)c1 returned RGS4-Gao reg 102, Avidin bead fluor 53*, RGS16-Gao HTS 102, GSH bead fluor 19, RGS8-Gao 99 and RGS7-Gao reg 117.
For O=C(CCCOc1ccc(Cl)cc1Cl)Nc1ncccn1 the results were RGS4-Gao reg 100, Avidin bead fluor 4, RGS16-Gao HTS 105, RGS8-Gao 100 and RGS7-Gao reg inconclusive.
Screening C[C@H](NC(=O)OC(C)(C)C)C(=O)N/N=C/c1ccc2nccnc2c1 returned RGS4-Gao reg 103, Avidin bead fluor 7, RGS16-Gao HTS 102, RGS8-Gao 100 and RGS7-Gao reg inconclusive.
`Cc1ccc(N2CN(Cc3cccnc3)CNC2=S)cc1` gave RGS4-Gao reg 105, Avidin bead fluor 17, RGS16-Gao HTS 102, GSH bead fluor 17, RGS8-Gao 102 and RGS7-Gao reg 102.
`Nc1cc(=O)[nH]c(SCc2ccc(Cl)cc2)n1` gave RGS4-Gao reg 105, Avidin bead fluor 50*, RGS16-Gao HTS 104, GSH bead fluor 19, RGS8-Gao 103 and RGS7-Gao reg 110.
Cc1ccccc1NC(=O)C1CCCN1C(=O)NC1CCCCC1 (centres undefined) was read as RGS4-Gao reg 102, Avidin bead fluor 8, RGS16-Gao HTS 104, GSH bead fluor 263*, RGS8-Gao 103 and RGS7-Gao reg 102.
Screening O=C(CSC1=NCCS1)N1CCOCC1 returned RGS4-Gao reg 101, Avidin bead fluor 8, RGS16-Gao HTS 107, GSH bead fluor 249*, RGS8-Gao 103 and RGS7-Gao reg 100.
COc1cc(-c2nnc(Sc3ccc(C(F)(F)F)cc3[N+](=O)[O-])o2)cc(OC)c1OC was read as RGS4-Gao reg 106, Avidin bead fluor 72*, RGS16-Gao HTS 103, GSH bead fluor 19, RGS8-Gao 103 and RGS7-Gao reg 106.
CCOC(=O)c1ccc(NC(=O)CN(C)S(=O)(=O)c2ccc(Br)s2)cc1 was read as RGS4-Gao reg 106, Avidin bead fluor 12, RGS16-Gao HTS 102, GSH bead fluor 24, RGS8-Gao 104 and RGS7-Gao reg 104.
For CCOc1cccc(/C(O)=C2/C(=O)C(=O)N(Cc3cccnc3)C2c2ccco2)c1 (centres undefined) the results were RGS4-Gao reg 103, Avidin bead fluor 58*, RGS16-Gao HTS 100, GSH bead fluor 7, RGS8-Gao 100 and RGS7-Gao reg 121.
COc1ccc(Cl)cc1C(=O)Nc1nnn(C)n1 was read as RGS4-Gao reg 109, Avidin bead fluor 6, RGS16-Gao HTS 133, GSH bead fluor 257*, RGS8-Gao 112 and RGS7-Gao reg 107.
`Cc1ccccc1NC(=O)COC(=O)Cc1ccsc1` gave RGS4-Gao reg 96, Avidin bead fluor 6, RGS16-Gao HTS 111, GSH bead fluor 17, RGS8-Gao 102 and RGS7-Gao reg 95.
`COc1ccc2ccccc2c1CN1CCCC(CO)C1` (centres undefined) gave RGS4-Gao reg 101, Avidin bead fluor 57*, RGS16-Gao HTS 102, GSH bead fluor 18, RGS8-Gao 100 and RGS7-Gao reg 113.
Screening CC(C)C12CN3CC(C(C)C)(CN(C1)C3c1ccccc1)C2O (centres undefined) returned RGS4-Gao reg 109, Avidin bead fluor 4, RGS16-Gao HTS 110, GSH bead fluor 253*, RGS8-Gao 101 and RGS7-Gao reg 111.
Screening COc1ccc(OC)c(NC(=O)COC(=O)c2ccc(S(=O)(=O)N3CCOCC3)cc2)c1 returned RGS4-Gao reg 99, Avidin bead fluor 7, RGS16-Gao HTS 102, GSH bead fluor 276*, RGS8-Gao 100 and RGS7-Gao reg 99.
`CC1CCCC(C)N1C(=O)COc1ccc(C(=O)Nc2ccccc2N2CCOCC2)cc1` (centres undefined) gave RGS4-Gao reg 104, Avidin bead fluor 15, RGS16-Gao HTS 103, GSH bead fluor 25, RGS8-Gao 102 and RGS7-Gao reg 97.
For CCSc1ncnc2sc(C)c(C)c12 the results were RGS4-Gao reg 102, Avidin bead fluor 4, RGS16-Gao HTS 77, GSH bead fluor 6, RGS8-Gao 99 and RGS7-Gao reg 101.
Screening COc1ccccc1N1CCN(C(=O)CN(c2ccc(C)c(C)c2)S(C)(=O)=O)CC1 returned RGS4-Gao reg 103, Avidin bead fluor 6, RGS16-Gao HTS 115, GSH bead fluor 268*, RGS8-Gao 107 and RGS7-Gao reg 101.
Screening CCOc1ccc2nc(NCCNC(=O)C(C)C)c(C)cc2c1 returned RGS4-Gao reg 103, Avidin bead fluor 61*, RGS16-Gao HTS 105, GSH bead fluor 24, RGS8-Gao 99 and RGS7-Gao reg 111.
Screening COCCNc1ccc([N+](=O)[O-])cc1C(=O)Nc1cccc(C)n1 returned RGS4-Gao reg 98, Avidin bead fluor 8, RGS16-Gao HTS 102, GSH bead fluor 20, RGS8-Gao 101 and RGS7-Gao reg inconclusive.
For Cc1c(NC(=S)Nc2ccc(Cl)cc2)c(=O)n(-c2ccccc2)n1C the results were RGS4-Gao reg 99, Avidin bead fluor 11, RGS16-Gao HTS 105, GSH bead fluor 17, RGS8-Gao 101 and RGS7-Gao reg 102.
Screening Cn1cnc(S(=O)(=O)Nc2cc(-c3ccc(Cl)cc3)nn2C)c1 returned RGS4-Gao reg 102, Avidin bead fluor 4, RGS16-Gao HTS 104, RGS8-Gao 102 and RGS7-Gao reg inconclusive.
For CCOC(CCc1c(C)nc(NC(C)=O)[nH]c1=O)OCC the results were RGS4-Gao reg 102, Avidin bead fluor 6, RGS16-Gao HTS 103, RGS8-Gao 98 and RGS7-Gao reg inconclusive.
For CCOC(=O)Nc1cc(C)ccc1OC the results were RGS4-Gao reg 102, Avidin bead fluor 51*, RGS16-Gao HTS 92, GSH bead fluor 27, RGS8-Gao 94 and RGS7-Gao reg 142.
`CCOc1ccc(C(=O)Nc2cc(-c3nc4ccccc4[nH]3)ccc2C)cc1[N+](=O)[O-]` gave RGS4-Gao reg 110, Avidin bead fluor 65*, RGS16-Gao HTS 92, GSH bead fluor 26, RGS8-Gao 97 and RGS7-Gao reg 120.
c1ccc(COc2ccccc2CNC23CC4CC(CC(C4)C2)C3)cc1 was read as RGS4-Gao reg 102, Avidin bead fluor 9, RGS16-Gao HTS 102, GSH bead fluor 14, RGS8-Gao 99 and RGS7-Gao reg 95.
COc1cccc(NC(=O)N2CCOCC2)c1 was read as RGS4-Gao reg 99, Avidin bead fluor 37, RGS16-Gao HTS 103, GSH bead fluor 11, RGS8-Gao 101 and RGS7-Gao reg 97.
